# MLLE-PAM2 inh – blocks PAM2 peptide binding to the PABP1 MLLE domain | P11940 | GST-MLLE / FITC-PAM2 fluorescence polarization | inhibition, % at 20 µM | hit rate 0.36% among 360,000 | AID 588489; in the data active means inhibition above about 35%, passing the limit was not always enough;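 further: plate controls were DMSO wells with GST-MLLE for no effect and wells lacking GST-MLLE protein for full effect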
# eIF4H FP inh – inhibitors of RNA binding by human eIF4H | Q15056 | eIF4H fluorescence polarization binding assay | inhibition, % at 35 µM | hit rate 0.94% among 290,000 | AID 2012;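 further: calls also rest on retests at 20 µM and on dose response follow-up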
# PABP FP inh – blocks human PABP binding to poly(A) RNA; calls only at 35 µM; AID 2014; fluorescence polarization; hit rate 1% among 290,000; P11940;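 further: calls also rest on retests at 20 µM and on dose response follow-up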
# eIF4E-4G inh – blocks eIF4E binding to eIF4G | P63073+Q04637 | TR-FRET eIF4E-eIF4GI(517-606) binding, 2 h | inhibition, % at 21.7 µM | hit rate 0.37% among 220,000 | AID 782;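 active means inhibition above about 30%, limit read from the data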;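 further: 0% = full FRET control wells and 100% = background wells lacking eIF4GI fragment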
# An asterisk follows results filed as active; i = inactive; ? = inconclusive; / = no result given; + = active, no number. Hits are enriched below; roughly 1.5% of the tested compounds scored in any of these assays. Unless noted, how the calls were made is not given here.
SMILES,MLLE-PAM2 inh,eIF4H FP inh,PABP FP inh,eIF4E-4G inh
COc1ccc(NC(=O)CN2C(=O)S/C(=C/c3cccn3-c3ccc(C(=O)O)cc3)C2=O)cc1,5,87*,+,/
O=C(NNC(=O)C1[C@H]2CCCC[C@@H]12)c1ccc(=O)oc1 (some centres not stated),-21,?,+,1
CCCC(=O)c1ccc(O)cc1O,11,39,i,-3
NC(=O)C1CCN(C(=O)COc2ccc3ccccc3c2)CC1,-14,-8,i,-5
CC1(C)S[C@@H]2[C@H](NC(=O)[C@H](N)c3ccc(O)cc3)C(=O)N2[C@H]1C(=O)O,-2,2,i,-1
O=C(OCc1cn([C@H]2CN(Cc3cccs3)[C@@H](c3ccc(Cl)cc3)C[C@@H]2O)nn1)c1ccccc1,0,/,/,/
Nc1ccc(Nc2ccccc2)c(S(=O)(=O)O)c1,-6,95*,+,25
COc1cccc(CN(C)CC(=O)Nc2ccccc2C(=O)NC2CC2)c1,89*,/,/,/
O=C(CSc1ncnc2ccccc12)NCc1ccc2c(c1)OCO2,-10,+,i,0
COc1ccc(NC(=S)Nc2cccc3cnccc23)cc1,20,57,+,0
CC1(C)C(=O)Nc2ccccc2N1C(=O)COc1ccc(S(=O)(=O)N2CCOCC2)cc1Cl,-20,64,+,19
O=C(c1ccncc1)N(c1ccc(N2CCOCC2)cc1)C(c1ccccc1)c1nc2ccccc2[nH]1 (configuration not stated),-5,/,/,/
C[C@H]1CN([C@@H](C)CO)S(=O)(=O)c2ccc(C#Cc3ccccn3)cc2O[C@@H]1CN(C)C(=O)C1CC1,14,/,/,/
O=C(CN1CCN(c2ccc(F)cc2)CC1)Nc1ccccc1[N+](=O)[O-],17,60*,+,-2
O=C(N/N=C/c1ccc(OC(=O)c2ccc(Br)cc2)cc1)c1ccncc1,-6,79*,i,/
COc1ccc(C2=Nc3cccc4cccc(c34)N2)cc1,-3,78*,i,-7
N#C/C(=C\c1ccccc1[N+](=O)[O-])C(=O)NCc1ccccc1,57*,69*,+,5
O=C(NCc1ccc(Cl)cc1)c1ccc(CNc2c(N3CCCC3)c(=O)c2=O)cc1,-2,3,i,57*
COc1ccc2c(=O)c3c(=O)n(-c4ccc(C)cc4)c(-c4ccccc4)nc3oc2c1,/,7,i,-2
O=c1/c(=C\c2cc([N+](=O)[O-])cc([N+](=O)[O-])c2O)sc2nc3ccccc3n12,-88,35,i,30*
CC(C)C[C@H]1CNC(=S)N1C[C@H]1CCCN1C[C@H](Cc1ccc(O)cc1)N1C[C@H](Cc2ccc(O)cc2)N(CC2CCCCCC2)C1=S,-13,/,/,/
COc1ccc(NC(=S)NC(NC(=O)c2cccc(Cl)c2)C(Cl)(Cl)Cl)c([N+](=O)[O-])c1 (configuration not stated),38*,11,i,-1
COc1cc(O)c(C(C)=O)c(OC)c1,-2,/,/,/
COc1ccccc1CNC(=O)C(=O)NCC1CCCO1 (configuration not stated),-9,+,+,6
Cc1cc(-c2nc3cc(F)ccc3s2)ccc1N,-5,/,/,/
SMILES,MLLE-PAM2 inh,eIF4H FP inh,PABP FP inh,eIF4E-4G inh
Cn1nc2c(c1C(=O)O)CCCC2,-3,102*,+,4
CCOc1ccccc1C(=O)NC(C(=O)OCn1nnc2ccccc2c1=O)C(C)C (configuration not stated),-9,/,/,/
COc1ccc(-c2nc(S(=O)(=O)c3ccccc3)c(N3CCCC3)o2)cc1,19,/,/,/
Cc1ccc(C(=O)N2CCN(S(=O)(=O)c3ccc(Br)cc3)CC2)o1,-8,-7,i,/
Cc1ccccc1NC(=O)CSc1[nH]c(=O)cc(C)c1C#N,-43,22*,+,4
O=S(=O)(/N=C(/Sc1ccccc1)c1ccccc1)c1ccccc1,38*,7,i,7
Nc1ccc(-c2nc3ccccc3o2)cc1,-17,50,+,/
Oc1ccc(C=NNC(=S)Nc2ccccc2)nc1,32,/,/,/
Nc1ccc2c(Cl)cc(Cl)cc2c1,12,/,/,/
Cc1n[nH]c(=O)nc1NCc1ccc(Cl)cc1,-1,-2,i,-2
CSc1ccccc1NC(=O)CN(C)C(=O)CNC(=O)c1ccc(Oc2ccccc2)cc1,0,/,/,/
CCNC(=O)C1(C)CCCN1C(=O)c1ccc(-c2ccccc2)cc1 (configuration not stated),-8,/,/,/
c1ccc(C2CC(c3cccs3)Nc3nnnn32)cc1 (configuration not stated),-3,-11,i,3
CC(Oc1ccc2ccc(=O)oc2c1)C(=O)NC(Cc1c[nH]c2ccc(O)cc12)C(=O)O (configuration not stated),-14,87*,i,/
Cc1cc(C(=O)COC(=O)c2ccco2)c(C)n1Cc1ccco1,6,26,i,5
CC12CCC(=O)N1C(C(=O)OCC(=O)Nc1sccc1C#N)CS2 (configuration not stated),15,64*,+,-1
CCCNC(=O)C1(C)CCCN(C(=O)c2cc(F)cc(F)c2)C1 (configuration not stated),10,/,/,/
CCc1cccc(CC)c1NC(=O)CSc1nnc(CCC(=O)O)c(=O)[nH]1,39*,-10,i,-4
COc1ccccc1N/C=C/c1onc(C)c1[N+](=O)[O-],-146,28,i,-1
COc1ccc(NC(=O)CN2C(=O)NC(C)(Cc3ccc(OC)c(OC)c3)C2=O)cc1 (configuration not stated),1,/,/,/
CC(C)c1ccc(C(=O)N2CCCC(c3cc(C(=O)Nc4ccccc4Cl)no3)C2)cc1 (configuration not stated),-14,/,/,/
CCc1nc2c(OCc3c(C)noc3C)cccn2c1N(C)C(=O)c1ccccc1F,-13,/,/,/
COc1ccc(NC(=O)C2Cc3c(-c4cccc(F)c4)ccnc3O2)cn1 (configuration not stated),8,/,/,/
Cc1ccc(-n2nnnc2SCc2nc3sc(C)c(C)c3c(=O)[nH]2)cc1,-93,?,i,-2
CC(Nc1cc(N2CCN(S(=O)(=O)N(C)C)CC2)ccc1[N+](=O)[O-])c1ccccc1 (configuration not stated),4,77*,+,1
SMILES,MLLE-PAM2 inh,eIF4H FP inh,PABP FP inh,eIF4E-4G inh
Cc1cc2nc(-c3ccccc3)c(Cc3ccccc3)n2c(C)c1Br,-8,/,/,/
COc1ccc2c(C#N)c3ccccn3c2c1,54*,17,i,1
c1ccc(Cn2ccc(-c3cnc(-c4ccccc4)s3)n2)cc1,-6,93*,i,-1
CCOc1cc([C@@H]2C[C@H]3CN(c4ccccc4)C(=O)[C@]34CCCN24)ccc1OC,-30,57*,i,0
COc1ccccc1NC(=S)NCCSc1ccc(Cl)cc1,-33,-1,i,33*
O=C(NCC1CCCO1)c1cc(-c2ccco2)nc2ccccc12 (configuration not stated),13,82*,+,12
